The nature of assay [1]: CCTE_Shafer_MEA_acute_burst_duration_mean: CCTE's Neural Acute Assay for Mean Burst Duration, Shafer Lab (AID 2284014).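 Note: hits are decreases in mean burst duration relative to DMSO controls.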 The essentials: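 Read-out is the per-well percent change in mean burst duration (first to last spike within a single-electrode burst) between 40-min recordings before and after compound. Cultures were primary rat cortical neurons on MEAs, dosed at 0.03-40 uM on DIV 13 or 15.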

Assay [2] in a line: CCTE_Shafer_MEA_acute_per_burst_spike_number_mean: CCTE's Neural Acute Assay for Average Number of Spikes Per Burst, Shafer Lab (AID 2284015).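 Note: hits are decreases in mean spikes per burst versus baseline.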 The essentials:
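Rat primary cortical neurons on 48-well MEAs (DIV 13 or 15) were treated with 0.03-40 uM compound at 37 C. Mean spikes per burst over 40 min were recorded before and after exposure and expressed as percent change from baseline, relative to DMSO.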

Assay [3] is described as follows: CCTE_Shafer_MEA_acute_interburst_interval_mean: CCTE's Neural Acute Assay for Mean Interburst Interval, Shafer Lab (AID 2284016).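 Note: percent change of mean interburst interval versus each well's own pre-dose baseline; curves fitted for decrease in interburst interval relative to DMSO.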 In outline: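 Rat primary cortical neurons on 48-well MEAs at DIV 13 or 15 were exposed acutely to 0.03-40 uM. Spikes detected at 8x rms noise, 37 C. Mean interburst interval from 40 min recordings expressed as percent change from 40 min pre-treatment baseline.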

Assay [4] is described as follows: CCTE_Shafer_MEA_acute_burst_percentage_mean: CCTE's Neural Acute Assay for Percentage of Spikes in a Burst, Shafer Lab (AID 2284017).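 For AC50: curve fitted for loss of signal so potency reflects decreased burst percentage.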 The essentials: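 Primary rat cortical neurons on 48-well MEA plates, treated on DIV 13 or 15 at 0.03-40 uM. Spikes detected at 8x rms noise at 37C; percent change from 40-min baseline to 40-min post-dose recording, fitted versus DMSO.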

Assay [5] is described as follows: CCTE_Shafer_MEA_acute_burst_percentage_std: CCTE's Neural Acute Assay for Standard Deviation of Burst Percentage, Shafer Lab (AID 2284018).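 Note: fitted in the negative direction so actives lower burst percentage SD.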 The essentials:
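Value is percent change from baseline in the across-electrode SD of spikes-in-bursts percentage, wells with >/= 10 active electrodes. Acute 40-min exposure to 0.03-40 uM on DIV 13 or 15 rat cortical cultures, recorded at 37 C after 40-min baseline.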

The nature of assay [6]: CCTE_Shafer_MEA_acute_per_network_burst_spike_number_mean: CCTE's Neural Acute Assay for Average Number of Spikes in a Network Burst, Shafer Lab (AID 2284019).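 For AC50: curve fitted for loss of signal so actives reduce spikes per network burst.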 In outline:
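Read-out is mean spike count per network burst, taken as percent change between a 40-min pre-exposure and a 40-min post-exposure recording per well. Rat primary cortical neurons on MEAs at 37 C, DIV 13 or 15; compounds at 0.03-40 uM.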

A short description of assay [7]: CCTE_Shafer_MEA_acute_per_network_burst_spike_number_std: CCTE's Neural Acute Assay for Standard Deviation of Number of Spikes in a Network Burst, Shafer Lab (AID 2284020).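 Note: fitted for decrease in spike-number SD versus DMSO so actives lower it.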 In outline: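 Spontaneous network activity of primary rat cortical neurons is recorded extracellularly before and after a 40-min compound exposure (0.03-40 uM) at 37 C. The endpoint is the well's percent change in burst spike-number SD.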

Assay [8] can be described thus: CCTE_Shafer_MEA_acute_per_network_burst_electrodes_number_mean: CCTE's Neural Acute Assay for Mean Number of Electrodes in a Network Burst, Shafer Lab (AID 2284021).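 Note: curves fitted for decreases only so hits reduce electrodes per burst.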 The essentials: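 Readout: % change in mean electrodes active per network burst, post- vs pre-treatment, each well. Spikes detected at 8x rms noise after 300-5000 Hz band-pass; rat cortical cultures, DIV 13/15, compounds 0.03-40 uM, DMSO baseline.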

Assay [9] can be described thus: CCTE_Shafer_MEA_acute_network_burst_percentage: CCTE's Neural Acute Assay for Percentage of Network Bursts, Shafer Lab (AID 2284022).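 Note: curves fitted for loss so actives lower network burst percentage.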 The essentials:
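Rat cortical cultures, DIV 13/15; 20 min equilibration, 40 min baseline, compound 0.03-40 uM, 40 min recording, 37 C. Spikes: 300-5000 Hz band-pass, threshold 8x rms noise. Readout: % change in network-burst spike fraction; loss direction vs DMSO.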

Assay [10] is described as follows: CCTE_Shafer_MEA_acute_cross_correlation_area: CCTE's Neural Acute Assay for Area of Cross Correlation, Shafer Lab (AID 2284024).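 Note: area under pooled inter-electrode spike cross-correlation near zero lag as percent change from own baseline; curves fitted for loss of cross-correlation area so actives lower synchrony.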 In outline:
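Rat cortical cultures, DIV 13/15, MEA; spikes detected at 8x rms noise (300-5000 Hz band-pass). Compound 0.03-40 uM, ≥3 wells each. Readout: % change in pooled inter-electrode cross-correlation area vs own baseline; DMSO negative control.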

Assay [11] can be described thus: CCTE_Shafer_MEA_acute_cross_correlation_HWHM: CCTE's Neural Acute Assay for Cross Correlation at Half Width at Half Maximum, Shafer Lab (AID 2284026).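 Note: spontaneous network firing of rat primary cortical neurons on multiwell microelectrode arrays; percent change per well from pre-dose baseline in spike cross-correlogram half width; hits are a decrease in cross-correlogram half width relative to DMSO.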 In outline:
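Read-out: half width at half maximum of action-potential cross-correlogram, percent change versus pre-treatment baseline, fitted in loss direction against DMSO. Rat cortical cultures, DIV 13 or 15, dosed 0.03-40 uM, 40-min recordings at 37 C.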

Assay [12] is described as follows: CCTE_Shafer_MEA_acute_synchrony_index: CCTE's Neural Acute Assay for Synchrony, Shafer Lab (AID 2284027).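 Note: network synchrony index of spontaneous spiking in primary rat cortical neurons on MEAs; fitted for loss of signal so actives lower synchrony relative to DMSO.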 The essentials: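 Primary rat cortical neurons on 16-electrode MEA wells were recorded 40 min at baseline (DIV 13 or 15) and 40 min after compound (0.03-40 uM) at 37 C. Synchrony index (0-1) expressed as percent change from baseline, versus DMSO.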
The nature of assay [13]: CCTE_Deisenroth_AIME_384WELL_CTox_Active: Cytotoxicity Assessment (CTOX) in CCTE's 384-well Estrogen Receptor Transactivation Assay with AIME metabolic competence (metabolism positive), Deisenroth Lab (AID 2284037; active = hit-call score of the fitted dose curve at least 0.9, where 1 is the maximum;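 note: chemicals first conditioned 2 h by alginate-bound induced rat liver S9 before cells; activity means signal loss indicating cell death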). The essentials:
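Cytotoxicity in VM7Luc4E2 breast cells, 24 hour, measured as protease-substrate fluorescence loss, after 2-hour metabolic conditioning with induced rat hepatic S9 in alginate microspheres. Concentrations 0.002 - 200 uM, 10 points, bidirectional fitting.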

Assay [14] in a line: CCTE_Deisenroth_AIME_384WELL_CTox_Inactive: Cytotoxicity Assessment (CTOX) in CCTE's 384-well Estrogen Receptor Transactivation Assay without AIME metabolic competence (metabolism negative), Deisenroth Lab (AID 2284039; active = hit-call score of the fitted dose curve at least 0.9, where 1 is the maximum;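 note: cell viability via live-cell protease substrate cleaved to fluorescent probe; cells exposed 24 h to medium preincubated 2 h with alginate-water beads without S9; loss of fluorescence signal means loss of viability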). In outline: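 VM7Luc4E2 cells, metabolism-negative arm: test chemicals (0.002–200 uM, 10 points) pre-incubated 2 h with alginate-water microspheres, then medium transferred to cells for 24 h. Viability read as protease-substrate cleavage to fluorescent probe; loss-of-signal, bidirectional fitting.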

For assay [15], the target named is Estrogen receptor (Homo sapiens) (UniProt P03372). The experiment in a line: CCTE_Deisenroth_AIME_384WELL_LUC_Active: CCTE's 384-well Estrogen Receptor Transactivation Assay with AIME metabolic competence (ERTA luciferase; metabolism positive), Deisenroth Lab (AID 2284030; active = hit-call score of the fitted dose curve at least 0.9, where 1 is the maximum). The essentials:
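Readout: bioluminescent luciferase induction in VM7Luc4E2 cells 24 hour after receiving medium from a 2 h rat hepatic S9 (induced, alginate microsphere) metabolism step. Concentrations 0.002 - 200 uM; activity scaled to 17beta-estradiol positive control.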

The target is the same in assay [16]. The experiment in a line: CCTE_Deisenroth_AIME_384WELL_LUC_Inactive: CCTE's 384-well Estrogen Receptor Transactivation Assay without AIME metabolic competence (ERTA luciferase; metabolism negative), Deisenroth Lab (AID 2284038; active = hit-call score of the fitted dose curve at least 0.9, where 1 is the maximum;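 note: VM7Luc4E2 breast cells given medium preincubated 2 h with S9-free microspheres; hits raise estrogen receptor luciferase signal so potencies reflect agonists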). In outline:
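Chemicals (10-point series, 0.002 - 200 uM) were incubated 2 hours with alginate-water microsphere lids lacking S9, then the conditioned medium was transferred to VM7Luc4E2 breast cells for 24 hour. Luciferase induction was read by bioluminescence, fitted upward relative to 17beta-estradiol.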

Records with an inconclusive call do not appear. Active and inactive are the calls of the source. Rule for the calls, unless noted: active = hit-call score of the fitted dose curve at least 0.9, where 1 is the maximum; inactive = score below 0.9.

Estrogen receptor (Homo sapiens), sequence (P03372 whole entry, looked up): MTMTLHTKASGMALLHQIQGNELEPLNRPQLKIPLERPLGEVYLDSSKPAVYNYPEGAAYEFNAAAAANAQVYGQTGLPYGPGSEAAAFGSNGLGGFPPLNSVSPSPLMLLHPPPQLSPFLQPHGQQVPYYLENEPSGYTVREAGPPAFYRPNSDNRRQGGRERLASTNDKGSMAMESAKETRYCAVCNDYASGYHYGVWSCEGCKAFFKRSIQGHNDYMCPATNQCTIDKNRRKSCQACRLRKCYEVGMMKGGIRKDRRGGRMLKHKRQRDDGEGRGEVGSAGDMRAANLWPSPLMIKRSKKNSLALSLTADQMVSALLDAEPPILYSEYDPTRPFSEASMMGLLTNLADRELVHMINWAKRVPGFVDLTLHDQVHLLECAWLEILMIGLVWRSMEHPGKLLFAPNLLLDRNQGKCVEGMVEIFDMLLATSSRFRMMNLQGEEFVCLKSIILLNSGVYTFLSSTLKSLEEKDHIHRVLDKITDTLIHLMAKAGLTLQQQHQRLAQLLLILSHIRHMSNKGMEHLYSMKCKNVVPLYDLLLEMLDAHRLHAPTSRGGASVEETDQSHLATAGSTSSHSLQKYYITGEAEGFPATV

As for `OC(CCl)CCl`, the outcome in [1], in [2], in [3], in assay [4], in assay [5] and in [6] was inactive. The compound was classed as inactive in assay [7], in assay [8], in [9], in [10], in assay [11] and in assay [12].

For the compound `CCc1ccc(O)c(C(C)(C)C)c1`, the AC50 (commonly the concentration at which the activity in the assay is half-maximal) in assay [1] is 30 µM (active); in assay [2], 30.3 µM (active); in assay [4], 2.12 µM (active); in assay [5] it was 20 µM (active); in [6], 35.3 µM (active); in assay [8], 35 µM (active). Also, the outcome in [3], in assay [7], in assay [9], in [10], in assay [11] and in assay [12] was inactive. In addition, the result in assay [13] and in assay [14] was inactive.

`CC(=O)c1ccccc1`: the compound was called inactive in assay [15], in [13], in assay [16] and in [14].

Take `CCCCCOC(C)=O`: the result in assay [15], in assay [13], in assay [16] and in [14] was inactive.

In the case of `CCCc1ccccc1`, the result in assay [1], in [2], in assay [3], in assay [4], in assay [5] and in [6] was inactive. The outcome in assay [7], in [8], in assay [9], in assay [10], in assay [11] and in [12] was inactive. Besides, the compound was called inactive in [15], in assay [13], in assay [16] and in assay [14].

In the case of `OCCOCCOCCO`, the compound was called inactive in [15], in assay [13], in assay [16] and in [14].

`COS(C)(=O)=O`: the compound was called inactive in assay [15], in [13], in [16] and in [14].

Regarding `NC(=O)NN=Cc1ccc([N+](=O)[O-])o1`, the AC50 in assay [13] is 116 µM (active); in assay [14], 108 µM (active).

With `O=C1CN(N=Cc2ccc([N+](=O)[O-])o2)C(=O)N1`, the result in [15], in assay [13] and in assay [16] was inactive. Moreover, the AC50 in assay [14] was 31.2 µM (active).

As for `CCCCCCCC/C=C\CCCCCCCC(=O)OC[C@@H](O)[C@H]1OC[C@H](O)[C@H]1O`, the call in [1], in assay [2], in assay [3], in assay [4], in assay [5] and in assay [6] was inactive. Also, the result in assay [7], in assay [8], in [9], in [10], in assay [11] and in assay [12] was inactive.

The values are drawn from PubChem BioAssay (EPA / NIEHS).
